The sample as a whole holds a higher share of hits than the screen did.
RBX1-CUL1 inh = blocks human RBX1-Cullin-1 di-ubiquitin formation. P62877+Q13616. in vitro K48 di-Ub FRET, acceptor:donor ratio, 45 min. inhibition, % at 10 µM. actives 0.6% (n = 140,000); in the data active means inhibition above about 25%
Numbers without * were called inactive.

SMILES | RBX1-CUL1 inh
COc1ccccc1/C=C1\C(=O)c2ccccc2SC1c1ccccc1 (stereo not given) | -4
COc1ccccc1OCC(=O)N1CCc2c(cnc(C)c2CNC(=O)c2ccccc2SC)C1 | 13
C=CCOc1ccc(C2C(C(=O)OCC)=C(C)N=c3s/c(=C\c4cc(I)c(O)c(OC)c4)c(=O)n32)cc1 (stereo not given) | 37*
COc1ccc(C(=O)NCC2CCCO2)cc1C (stereo not given) | -1
CC(=O)Nc1ccc(N2N=C(C)/C(=C/c3ccccc3)C2=O)cc1 | 41*
CCOC(=O)C1C(=N)N(c2ccc(OC)cc2)C2=C(C(=O)CCC2)C1c1ccc([N+](=O)[O-])cc1 (stereo not given) | -9
CCOC(=O)N1CCN(Cn2nc(-c3cccc(OC)c3)n(C)c2=S)CC1 | -8
CCN(CC)c1ccc(/C=C2\SC(=Nc3ccc(Cl)c(Cl)c3)NC2=O)o1 | 29*
CCOC(=O)c1ccc(-c2ccc(/C=C3/C(=O)NN(c4ccc(C)cc4)C3=O)o2)cc1 | 6
CCOC(=O)c1nn(-c2ccccc2C(=O)O)c(N)c1C(N)=S | 10
Cc1ccc(CN2C(=O)S/C(=C\c3ccc(-c4ccc(C(=O)O)c(Cl)c4)o3)C2=O)cc1 | 69*
CC(=O)NCCC(=O)N1CCCC(CCc2cccc(C(F)(F)F)c2)C1 (stereo not given) | 4
Cc1cccc(N2NC(=O)/C(=C\c3cccs3)C2=O)c1 | -6
COc1cc(/C=C/c2nn(-c3ccc(Br)cc3)c3c(=O)ccccc23)cc(OC)c1OC | 6
CCOc1ccc(NC(=O)COc2ccc(C(=O)NCc3ccccc3)cc2)cc1 | 2
CCC(Oc1ccccc1C)C(=O)Nc1ccccc1C(=O)NC (stereo not given) | 3
C#CCOc1ccc(/C=C2\C(=O)N(c3cccc(F)c3)N=C2C)cc1OC | 31*
COc1ccc(N2C(=O)/C(=C\c3ccc(OC(=O)c4cccs4)c(OC)c3)SC2=S)cc1 | -9
Cc1ccc(-c2nc3ncccc3o2)cc1NC(=S)NC(=O)C(c1ccccc1)c1ccccc1 | -2
Cc1ccc(/C=C2\CCc3ccccc3C2=O)o1 | -4
Cc1ccc2c(c1)CN(CC(=O)N1CCC(C(=O)N3CCCCC3)CC1)CC(c1ccsc1)O2 (stereo not given) | 15
O=C1/C(=C/c2ccc(Cl)cc2)COc2ccc3ccccc3c21 | 15
CC(C)C1=NN2C(=N)/C(=C/c3ccc(-c4cc(Cl)cc(Cl)c4)o3)C(=O)N=C2S1 | -1
Fc1ccc(-c2cc(-c3ccccc3)nc(-n3cccn3)n2)cc1 | -2
CC(C)(C)c1ccc(C(=O)Oc2ccc3c(-c4ccccc4C(=O)O)c4ccc(=O)cc-4oc3c2)cc1 | 33*
SMILES | RBX1-CUL1 inh
CCOc1ccc(C2C(C(=O)c3cc4ccccc4o3)C(=O)C(=O)N2c2nnc(SCc3ccccc3F)s2)cc1OC (stereo not given) | 2
CC(C)CCN(C)c1ccc(/C=C2/C(=O)NN(c3ccc(Br)cc3)C2=O)cc1 | 0
CCC(C)NC(=O)c1ccccc1NC(=O)c1ccncc1 (stereo not given) | 6
COc1cccc2c1NC(=O)C(Cl)(Cl)C2=O | -3
CCCCCCCCCCCCCCCCCCOc1ccc(/C=C/C(=O)O)cc1I | 5
COc1ccc(/C=C2\COc3ccccc3C2=O)cc1OC | 12
C=CCn1c(C)cn2c3c(=O)n(CCC(C)C)c(=O)n(C)c3nc12 | 1
CCN(CC)CCNc1nc2nonc2nc1NCCCOC | 1
CC1=C(C#N)c2nc(N)c(C#N)c(C)c2/C1=C\c1ccc(F)cc1 | -5
O=C(N/N=C/c1cc([N+](=O)[O-])ccc1O)c1ccc(C(=O)N/N=C/c2cc([N+](=O)[O-])ccc2O)o1 | 98*
O=C1C(Cl)=C(N2CCN(Cc3ccccc3)CC2)C(=O)c2ccccc21 | 104*
Cc1ccccc1N=Cc1cc2c(cc1[N+](=O)[O-])OCO2 | -1
O=C(Oc1ccc2c(C(F)(F)F)cc(=O)oc2c1)c1ccccc1 | -1
CCc1ccccc1N1C(=O)/C(=C/c2cccn2-c2ccc(Cl)cc2)C(=O)NC1=S | 36*
NC(=O)c1ccc(-c2ccc(/C=C3/C(=O)NN(c4ccc(F)cc4)C3=O)o2)cc1 | 5
O=C(NCC(F)(F)F)c1ccc2oc(Cc3ccc(Cl)cc3)nc2c1 | -3
Cc1oc2cc(OC(C)C)ccc2c(=O)c1Oc1ccccc1F | 0
Cc1ccccc1/C=C1/SC(=Nc2ccccc2)NC1=O | 4
C=CCn1c(SCC(=O)Nc2ccc3c(c2)OCCO3)nnc1-c1cccnc1 | -3
O=C1Oc2ccccc2C(=O)C1C(c1ccc(F)cc1)C1C(=O)Oc2ccccc2C1=O (stereo not given) | 0
CN(C)/C=C1\C(=O)N(c2c(Cl)cccc2Cl)c2cc(C=C(C#N)C#N)ccc21 | 34*
CCc1ccc(N2NC(=O)/C(=C/c3cccc(Br)c3)C2=O)cc1 | 40*
CCC(CC)c1nn2c(N)c(C=C3C=CC(=O)C(OC)=C3)c(=O)nc2s1 | 12
O=C1C(=O)N(c2nnc(SCc3ccccc3Cl)s2)C(c2ccc(Cl)cc2)C1C(=O)c1cc2ccccc2o1 (stereo not given) | 29*
CCOc1ccccc1/C=C1\SC(=Nc2ccc(C(=O)OC)cc2)N(C)C1=O | -11
SMILES | RBX1-CUL1 inh
CC(C)(C)c1ccc(S(=O)(=O)Nc2ccc(O)c(C(=O)O)c2)cc1 | 4
COc1cc(/C=C2\C(=O)NN(c3ccc(Br)cc3)C2=O)cc(OC)c1OC | -8
CC1(C)CC(=O)c2cnc(NC(=O)Nc3ccc(Cl)c(Cl)c3)nc2C1 | -3
CCCOc1cccc(C(=O)N2CCN(c3ccccc3)CC2)c1 | 0
Cc1ccc(Nc2nc(Nc3ccc(C)c(C)c3)nc(N3CCOCC3)n2)cc1C | -4
COc1ccc(-n2c(-c3ccccc3)nnc2-c2ccc(Cl)cc2)cc1 | 0
c1ccc(-c2cc3ccc4cccc2n43)cc1 | -1
O=C1NN(c2cccc(Cl)c2)C(=O)/C1=C/c1cc(I)cc(I)c1O | 1
Cc1nc(N2CCc3ccccc32)nc2c1C(=O)CC(C)(C)C2 | 0
Cc1ccc(NC(=O)c2ccc3c(c2)C(=O)N(CC(C)C)C3=O)c(C(=O)O)c1 | 12
O=C1NC(=Nc2ccc(Br)cc2)S/C1=C\c1ccccc1O | 11
CCOc1cccc(CNc2ccc(O)cc2)c1OCc1ccccc1Cl | -3
CC(C)Sc1nncc(-c2cc3c(c(SC(C)C)n2)CCCCC3)n1 | -7
COC(=O)c1scc([N+](=O)[O-])c1-c1c([N+](=O)[O-])csc1C(=O)OC | -1
O=C(Nc1cccc(Oc2ccccc2)c1)C1CCN(S(=O)(=O)c2cccs2)CC1 | -1
COc1ccccc1OC(=O)COc1cc(Cl)c(Cl)cc1Cl | -4
